PubChem BioAssay (NCI)
Compounds without any hit were thinned out: in the full panel of roughly 83,000, 20% have a hit.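 For each line, cells grew in 96-well plates with the test compound present at a single concentration for 48 hours.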 A number with no mark means an inactive call. Active and inactive are the calls of the source. Rule for the calls: active = growth percent below 10; inactive = the rest.

Key:
Test in all cases: NCI-60 one-dose screen, 48 h (100 = growth as untreated, 0 = no growth, -100 = all killed)
Conditions in all cases: 10 µM unless noted
[1] = system: HCT-15 colon
[2] = system: HT29 colon
[3] = system: SNB-75 CNS
[4] = system: SNB-19 CNS
[5] = system: U251 CNS
[6] = system: PC-3 prostate
[7] = system: SK-MEL-5 melanoma
[8] = system: UACC-62 melanoma
[9] = system: LOX IMVI melanoma
[10] = system: SK-MEL-28 melanoma
[11] = system: EKVX NSCLC
[12] = system: SN12C renal
[13] = system: TK-10 renal
[14] = system: ACHN renal
[15] = system: CAKI-1 renal
[16] = system: A498 renal
[17] = system: CCRF-CEM leukemia
[18] = system: MOLT-4 leukemia
[19] = system: UO-31 renal

Compound: COc1cc(OC)c(/C=C/S(=O)(=O)Cc2ccc(OC)c(NCC(=O)O)c2)c(OC)c1
- growth [1]: 11.8%
- growth [2]: 0.285% (active)
- growth [3]: 18.2%
- growth [4]: 29.4%
- growth [5]: 11.4%
- growth [6]: 21.9%
- growth [7]: -12.1% (active)
- growth [8]: 37.4%
- growth [9]: 16%
- growth [10]: 65.9%
- growth [11]: 27.3%
- growth [12]: 34%
- growth [13]: 49.7%
- growth [14]: 30.2%
- growth [15]: 18.2%
- growth [16]: -4.03% (active)
- growth [17]: 16.2%
- growth [18]: 14.5%

Compound: CO[C@H]1C[C@@H]2CC[C@@H](C)[C@@](O)(O2)C(=O)C(=O)N2CCCC[C@H]2C(=O)O[C@H]([C@H](C)C[C@@H]2CC[C@@H](OP(C)(C)=O)[C@H](OC)C2)CC(=O)[C@H](C)/C=C(\C)[C@@H](O)[C@@H](OC)C(=O)[C@H](C)C[C@H](C)\C=C/C=C/C=C/1C
- growth [1]: 47.6%
- growth [2]: 40.3%
- growth [3]: 17.6%
- growth [4]: 53%
- growth [5]: 40.4%
- growth [6]: 42.2%
- growth [7]: 51.6%
- growth [8]: 39.5%
- growth [9]: 42.7%
- growth [10]: 54.4%
- growth [11]: 49.8%
- growth [12]: 53.9%
- growth [13]: 46%
- growth [14]: 54.4%
- growth [15]: 50.1%
- growth [16]: 2.06% (active)
- growth [18]: 28.8%

Compound: CC(C)NC[C@@H](C(=O)N1CCN(c2ncnc3c2[C@H](C)C[C@H]3O)CC1)c1ccc(Cl)cc1
- growth [1]: 71.2%
- growth [2]: 27.4%
- growth [3]: 8.53% (active)
- growth [4]: 26.7%
- growth [5]: 28.4%
- growth [6]: 33%
- growth [7]: 72.4%
- growth [8]: 44.6%
- growth [9]: 66.8%
- growth [10]: 55.6%
- growth [11]: 72%
- growth [19]: 53.7%
- growth [13]: 32.2%
- growth [14]: 68.7%
- growth [15]: 45.1%
- growth [16]: -21.7% (active)
- growth [17]: 22.5%
- growth [18]: 23.3%

Compound: Cn1cnc2c(F)c(Nc3ccc(Br)cc3Cl)c(C(=O)NOCCO)cc21
- growth [1]: 70%
- growth [2]: 7.16% (active)
- growth [3]: 71.6%
- growth [4]: 52.3%
- growth [5]: 46.2%
- growth [6]: 90.7%
- growth [7]: 38.2%
- growth [8]: -26.6% (active)
- growth [9]: 27.6%
- growth [10]: -5.61% (active)
- growth [11]: 54.4%
- growth [19]: 40.9%
- growth [13]: 33.7%
- growth [14]: 52.1%
- growth [15]: 40.2%
- growth [16]: -37% (active)
- growth [17]: 95.8%
- growth [18]: 92.2%

Compound: Cn1ncc(Cl)c1-c1cc(C(=O)N[C@H](CN)Cc2ccc(F)c(F)c2)oc1Cl
- growth [1]: 6.57% (active)
- growth [2]: -11.7% (active)
- growth [3]: -86.4% (active)
- growth [4]: 2.29% (active)
- growth [5]: -86.5% (active)
- growth [6]: -25% (active)
- growth [7]: -96.2% (active)
- growth [8]: -78.5% (active)
- growth [9]: -88.8% (active)
- growth [10]: -77.1% (active)
- growth [11]: 6.1% (active)
- growth [19]: -19.8% (active)
- growth [13]: -91% (active)
- growth [14]: 4.47% (active)
- growth [15]: -34.2% (active)
- growth [16]: -78.9% (active)
- growth [17]: 3.82% (active)
- growth [18]: -4.62% (active)

Compound: CC1(COc2ccc3c(c2)ncn3-c2ccc3cccc(N4CCC(N)CC4)c3n2)COC1
- growth [1]: 10.5%
- growth [2]: 0% (active)
- growth [3]: 14.4%
- growth [4]: 7.04% (active)
- growth [5]: -36.4% (active)
- growth [6]: 30.2%
- growth [7]: -13.8% (active)
- growth [8]: 99.3%
- growth [9]: -57.2% (active)
- growth [10]: 15.2%
- growth [11]: 34.6%
- growth [19]: -3.3% (active)
- growth [13]: 32%
- growth [14]: 2.83% (active)
- growth [15]: 22.9%
- growth [16]: 85.1%
- growth [17]: 2.15% (active)
- growth [18]: -4.11% (active)

Compound: CNC(=O)c1cc(Oc2cccc3nc(Nc4ccc(Cl)c(F)c4)ccc23)ccn1
- growth [1]: 59.3%
- growth [2]: 82.5%
- growth [3]: -11.7% (active)
- growth [4]: 30.3%
- growth [5]: 53.3%
- growth [6]: 66.1%
- growth [7]: 44.8%
- growth [8]: 52.3%
- growth [9]: 59.6%
- growth [10]: 48.8%
- growth [11]: 71.1%
- growth [19]: 81.6%
- growth [13]: 54.1%
- growth [14]: 38.5%
- growth [15]: 87.9%
- growth [16]: 83.8%
- growth [17]: 91.3%
- growth [18]: 69.2%

Compound: Nc1ncnc2c1c(-c1cccc(OCc3ccccc3)c1)cn2C1CC(CN2CCC2)C1 (stereo not drawn)
- growth [1]: 10.1%
- growth [2]: -39.8% (active)
- growth [3]: -28.7% (active)
- growth [4]: 32.1%
- growth [5]: -17.9% (active)
- growth [6]: 27.4%
- growth [7]: -96.7% (active)
- growth [8]: -55.9% (active)
- growth [9]: -75% (active)
- growth [10]: -69.6% (active)
- growth [11]: 30.1%
- growth [19]: -66.6% (active)
- growth [13]: 28.4%
- growth [14]: 18.7%
- growth [15]: 7.5% (active)
- growth [16]: -1.47% (active)
- growth [17]: 5.52% (active)
- growth [18]: -14.5% (active)

Compound: CN1CCN(CCCOc2cccc3nc(Nc4ccc(Cl)c(C(F)(F)F)c4)ccc23)CC1
- growth [1]: -49.6% (active)
- growth [2]: -58.9% (active)
- growth [3]: -3.73% (active)
- growth [4]: 20.8%
- growth [5]: -22.7% (active)
- growth [6]: 14.6%
- growth [7]: 41.5%
- growth [8]: -29% (active)
- growth [9]: -95% (active)
- growth [10]: -45.2% (active)
- growth [11]: 44.5%
- growth [12]: 28.3%
- growth [13]: -66.5% (active)
- growth [14]: -69.3% (active)
- growth [15]: 48.9%
- growth [16]: 30.8%
- growth [17]: -24.7% (active)
- growth [18]: -57.6% (active)

Compound: NC[C@@](O)(c1ccc(Cl)cc1)c1ccc(-c2cn[nH]c2)cc1
- growth [1]: 9.55% (active)
- growth [2]: 1.46% (active)
- growth [3]: -6.12% (active)
- growth [4]: 30.6%
- growth [5]: 19.1%
- growth [6]: 40.1%
- growth [7]: 39.3%
- growth [8]: -2.01% (active)
- growth [9]: 7.1% (active)
- growth [10]: 3.21% (active)
- growth [11]: 27.1%
- growth [19]: -13.6% (active)
- growth [13]: 5.87% (active)
- growth [14]: 11.6%
- growth [15]: 11.3%
- growth [16]: -2.12% (active)
- growth [17]: 15.8%
- growth [18]: 13.2%

Compound: COc1cc(N2CCC(N(C)C)CC2)ccc1Nc1ncc(Cl)c(Nc2ccccc2P(C)(C)=O)n1
- growth [1]: 7.34% (active)
- growth [2]: -4.74% (active)
- growth [3]: -82.5% (active)
- growth [4]: 14.9%
- growth [5]: 5.24% (active)
- growth [6]: 26%
- growth [7]: 16.5%
- growth [8]: 16%
- growth [9]: -60.3% (active)
- growth [10]: 49.4%
- growth [11]: 20%
- growth [12]: 1.55% (active)
- growth [13]: -43.9% (active)
- growth [14]: 1.69% (active)
- growth [15]: -60.9% (active)
- growth [16]: -70% (active)
- growth [17]: 10.4%
- growth [18]: 13.4%

Compound: COc1cc2c(Nc3ccc(Br)cc3F)ncnc2cc1OCC1CCN(C)CC1
- growth [1]: 11.6%
- growth [2]: 5.35% (active)
- growth [3]: -59.8% (active)
- growth [4]: 37.6%
- growth [5]: 8.98% (active)
- growth [6]: 39.1%
- growth [7]: -66.3% (active)
- growth [8]: -45.8% (active)
- growth [9]: -45.6% (active)
- growth [10]: -79.7% (active)
- growth [11]: 35.4%
- growth [12]: 16.9%
- growth [13]: -4.33% (active)
- growth [14]: 9.47% (active)
- growth [15]: 0.316% (active)
- growth [16]: -71.1% (active)
- growth [17]: 14.5%
- growth [18]: 18.1%

Compound: CCCCn1c(C)nc2ccc(Nc3nc(N4CCN(C)CC4)nc4nc[nH]c34)cc21
- growth [1]: 110%
- growth [2]: 90.9%
- growth [3]: 63.5%
- growth [4]: 95.6%
- growth [5]: 82.9%
- growth [6]: 84.2%
- growth [7]: 86.8%
- growth [8]: 91.9%
- growth [9]: 83.9%
- growth [10]: 109%
- growth [11]: 96.9%
- growth [12]: 87.3%
- growth [13]: 104%
- growth [14]: 106%
- growth [15]: 99.8%
- growth [16]: 71.7%
- growth [17]: 90.5%
- growth [18]: 87.1%

Compound: N#CCNC(=O)c1ccc(-c2ccnc(Nc3ccc(N4CCOCC4)cc3)n2)cc1
- growth [1]: 20.7%
- growth [2]: 24.2%
- growth [3]: -4.36% (active)
- growth [4]: 50.8%
- growth [5]: 19.3%
- growth [6]: 30.8%
- growth [7]: 25.1%
- growth [8]: 34%
- growth [9]: 4.92% (active)
- growth [10]: 36.7%
- growth [11]: 43.9%
- growth [12]: 31.5%
- growth [13]: -8.51% (active)
- growth [14]: 6.04% (active)
- growth [15]: -5.7% (active)
- growth [16]: -31.8% (active)
- growth [17]: 15.7%
- growth [18]: 7.11% (active)

Compound: O=C(c1ccc(F)c(F)c1Nc1ccc(I)cc1F)N1CC(O)([C@@H]2CCCCN2)C1
- growth [1]: 25.6%
- growth [2]: -18.5% (active)
- growth [3]: 21.7%
- growth [4]: 36.4%
- growth [5]: 15.3%
- growth [6]: 38.6%
- growth [7]: -92.9% (active)
- growth [8]: -5.75% (active)
- growth [9]: -84.1% (active)
- growth [10]: -1.76% (active)
- growth [11]: 24.4%
- growth [19]: -9.6% (active)
- growth [13]: 11.6%
- growth [14]: 18.2%
- growth [15]: 21.9%
- growth [16]: -71.2% (active)
- growth [17]: 39.7%
- growth [18]: 4.19% (active)

Compound: S=C(NCc1ccc2c(c1)OCO2)N1CCN(c2ncnc3c2oc2ccccc23)CC1
- growth [1]: 37.1%
- growth [2]: 28.9%
- growth [3]: 37.6%
- growth [4]: 49.1%
- growth [5]: 41.3%
- growth [6]: 27.3%
- growth [7]: -46% (active)
- growth [8]: 31%
- growth [9]: 44.6%
- growth [10]: 52.9%
- growth [11]: 38.8%
- growth [12]: 50.8%
- growth [19]: 11.9%
- growth [13]: -3% (active)
- growth [15]: 28%
- growth [16]: 19.8%
- growth [17]: 22.5%
- growth [18]: 5.79% (active)

Compound: CN1CCN(c2ccc(C(=O)Nc3n[nH]c4ccc(Cc5cc(F)cc(F)c5)cc34)c(NC3CCOCC3)c2)CC1
- growth [1]: -65.7% (active)
- growth [2]: -56.8% (active)
- growth [3]: -93.2% (active)
- growth [4]: -50.3% (active)
- growth [5]: -83.7% (active)
- growth [6]: -12.3% (active)
- growth [7]: -96.5% (active)
- growth [8]: -78.4% (active)
- growth [9]: -89.7% (active)
- growth [10]: -87% (active)
- growth [11]: 8.7% (active)
- growth [12]: -6.17% (active)
- growth [13]: -5.76% (active)
- growth [15]: -80.7% (active)
- growth [17]: 1.8% (active)
- growth [18]: -20.4% (active)
